Test systems include NCI-H23 lung; NCI-H226 lung; NCI-H322M lung; HOP-62 NSCLC; NCI-H460 lung; HOP-92 NSCLC; NCI-H522 lung; A549/ATCC NSCLC; 786-0 renal; COLO 205 colon; DU-145 prostate; K-562 leukemia; MALME-3M melanoma; MDA-MB-231 breast; RXF 393 renal; SF-268 CNS; SF-295 CNS; SF-539 CNS; UACC-257 melanoma; M14 melanoma.
Common to all, as to test: NCI-60 one-dose screen, 48 h (100 = growth as untreated, 0 = no growth, -100 = all killed)
Conditions in all cases: 10 µM unless noted

Each structure is given as a SMILES string. This is part of a sample that, as a whole, favours compounds with a hit. Of some 83,000 tested, about 20% had one in any assay.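 Assay: single dose, 48 h. Readout: percent growth (0 = no net growth; negative = cell death). Active: <10.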 Unmarked numbers belong to inactive results. Activity calls are given as the source filed them.

As to `O=[N+]([O-])c1cccc(CN(Cc2cccc([N+](=O)[O-])c2O)c2ccccc2)c1O`, the growth with NCI-H23 lung is 58.4%; with NCI-H226 lung, 83.2%; in the assay with NCI-H322M lung, 60.1%; in the assay with HOP-62 NSCLC, 78.4%; in the assay with NCI-H460 lung, 80.1%; in the assay with HOP-92 NSCLC it was 54.5%. The growth is 63.9% with NCI-H522 lung; 71% in the assay with A549/ATCC NSCLC; 51.1% in the assay on 786-0 renal; 78% with COLO 205 colon; 94.3% in the assay on DU-145 prostate; 60.5% in the assay on K-562 leukemia. Further, the growth was 87.2% in the assay on MALME-3M melanoma; 68.8% with MDA-MB-231 breast; 88.6% in the assay on RXF 393 renal; 89.4% in the assay with SF-268 CNS; 66.6% in the assay on SF-295 CNS; 94.7% in the assay on SF-539 CNS. Besides, the growth is 93.3% with UACC-257 melanoma and 67.6% with M14 melanoma.

Regarding `OCCNc1nc(NCCO)nc(Nc2ccc(C3=NN(c4cc(Cl)cc(Cl)c4)C(c4ccc(Cl)cc4)C3)cc2)n1` (stereo not given), the growth in the assay with NCI-H23 lung was 29.1%; with NCI-H226 lung it was 109%; with NCI-H322M lung, 14.6%; in the assay with HOP-62 NSCLC it was 15.9%; in the assay on NCI-H460 lung, -22.7% (active); in the assay with HOP-92 NSCLC, 60.7%. The growth was 58.9% in the assay with NCI-H522 lung; 2.31% (active) in the assay on A549/ATCC NSCLC; -19.6% (active) in the assay with 786-0 renal; 7.12% (active) in the assay with COLO 205 colon; 0.477% (active) in the assay with DU-145 prostate; 4.31% (active) with K-562 leukemia. Besides, the growth with MALME-3M melanoma is -43.7% (active); in the assay on MDA-MB-231 breast it was 7.31% (active); with RXF 393 renal it was -57.8% (active); in the assay on SF-268 CNS, 19.1%; with SF-295 CNS it was -68.3% (active); in the assay with SF-539 CNS it was -45.2% (active). Also, the growth in the assay with UACC-257 melanoma was 48.4%; with M14 melanoma it was 1.11% (active).

As to `COc1ccc(C(C)c2cc(OC)c(OC)c(OC)c2)cc1` (stereo not given), the growth is 28.9% in the assay on NCI-H23 lung; 80.2% with NCI-H226 lung; 44.6% in the assay on NCI-H322M lung; 35.4% in the assay with HOP-62 NSCLC; 4.97% (active) with NCI-H460 lung; 49% in the assay on HOP-92 NSCLC. The growth in the assay on NCI-H522 lung is 9.34% (active); in the assay with A549/ATCC NSCLC it was 18.6%; in the assay on 786-0 renal it was 22.6%; with COLO 205 colon it was -15.2% (active); with DU-145 prostate it was 9.97% (active); in the assay with K-562 leukemia, 7.1% (active). In addition, the growth with MALME-3M melanoma was 67.5%; with MDA-MB-231 breast it was 30.5%; in the assay with RXF 393 renal, 24.7%; in the assay on SF-268 CNS it was 37.5%; in the assay with SF-295 CNS, 15.6%; in the assay with SF-539 CNS, -7.56% (active). Moreover, the growth in the assay on UACC-257 melanoma was 53%; with M14 melanoma, 7.54% (active).

For `Cc1nccc2c3ccc(OCc4cn(-c5ccc(Br)cc5)nn4)cc3n(CC(C)C)c12`, the growth in the assay on NCI-H23 lung is 40.1%; in the assay with NCI-H226 lung it was 58.1%; in the assay with NCI-H322M lung, 90.6%; with HOP-62 NSCLC, 65.8%; in the assay on NCI-H460 lung, 44.3%; in the assay on HOP-92 NSCLC, 16.4%. The growth in the assay with NCI-H522 lung was 26.5%; with A549/ATCC NSCLC it was 41.1%; with 786-0 renal it was 28.5%; with COLO 205 colon it was 15.1%; with DU-145 prostate, 76%; with K-562 leukemia, 14.8%. Also, the growth in the assay on MALME-3M melanoma was 51.1%; with MDA-MB-231 breast, 46.9%; in the assay with RXF 393 renal, 46.1%; in the assay with SF-268 CNS it was 68.4%; in the assay on SF-295 CNS, 40%; in the assay on SF-539 CNS it was 61.4%. For the same compound, the growth is 27.3% in the assay with UACC-257 melanoma and 42.6% with M14 melanoma.

Turning to `COc1ccc(C2CC(c3ccc(OC)cc3O)=NN2c2ccc(S(N)(=O)=O)cc2)cc1` (stereo not given), the growth in the assay with NCI-H23 lung was 65.6%; in the assay with NCI-H226 lung, 59.9%; in the assay with NCI-H322M lung, 59.4%; in the assay on HOP-62 NSCLC, 83.2%; in the assay with NCI-H460 lung, 14%; with HOP-92 NSCLC, 20.7%. Also, the growth in the assay on NCI-H522 lung is 34%; with A549/ATCC NSCLC it was 21.7%; in the assay on 786-0 renal, 38.5%; in the assay on COLO 205 colon, 29.5%; with DU-145 prostate it was 61.9%; in the assay with K-562 leukemia, 10.8%. Moreover, the growth was 121% in the assay with MALME-3M melanoma; 61.1% in the assay with MDA-MB-231 breast; 67.5% in the assay with RXF 393 renal; 50.5% with SF-268 CNS; -7.99% (active) in the assay with SF-295 CNS; 69.8% in the assay on SF-539 CNS. For the same compound, the growth in the assay with UACC-257 melanoma was 56.6%; in the assay on M14 melanoma it was 34.1%.

`CCCCCCCCCCCCCC1=NCC[N+]1(CCO)Cc1ccccc1` (stereo not given): the growth is -67% (active) in the assay with NCI-H23 lung; -30.2% (active) in the assay with NCI-H226 lung; -6.75% (active) with NCI-H322M lung; -82.6% (active) in the assay on HOP-62 NSCLC; -81.3% (active) in the assay with NCI-H460 lung; -73.1% (active) in the assay on HOP-92 NSCLC. In addition, the growth is -82.6% (active) with NCI-H522 lung; -68.8% (active) with A549/ATCC NSCLC; -80.5% (active) in the assay on 786-0 renal; -75.5% (active) with COLO 205 colon; -89.2% (active) with DU-145 prostate; -50.9% (active) in the assay with K-562 leukemia. Further, the growth is -75.8% (active) in the assay on MALME-3M melanoma; -79.9% (active) in the assay on MDA-MB-231 breast; -92.3% (active) in the assay with RXF 393 renal; -69.9% (active) with SF-268 CNS; -71.7% (active) in the assay on SF-295 CNS; -93.8% (active) in the assay with SF-539 CNS. The growth with UACC-257 melanoma was -71.8% (active); in the assay on M14 melanoma, -79.4% (active).

On to `CN1CC=C(c2cc(NC(=O)Nc3ccc(Oc4ccnc(NC(=O)C5CC5)c4)c(F)c3)cc(C(F)(F)F)c2)CC1`, for which the growth in the assay with NCI-H23 lung is -14.8% (active); in the assay on NCI-H226 lung, 4.49% (active); with NCI-H322M lung, 7.64% (active); with HOP-62 NSCLC, -13.2% (active); in the assay with NCI-H460 lung, -5.88% (active); with HOP-92 NSCLC, -17% (active). Also, the growth is -49.8% (active) in the assay on NCI-H522 lung; -6.76% (active) in the assay on A549/ATCC NSCLC; -6.75% (active) in the assay with 786-0 renal; -26.2% (active) with COLO 205 colon; 9.52% (active) in the assay on DU-145 prostate; -12.2% (active) in the assay on K-562 leukemia. Also, the growth in the assay on MALME-3M melanoma was -32.5% (active); in the assay with MDA-MB-231 breast it was -11.8% (active); with RXF 393 renal, -27.4% (active); in the assay on SF-268 CNS, -1.76% (active); with SF-295 CNS, -9.64% (active); in the assay with SF-539 CNS, -47.9% (active). Besides, the growth in the assay with UACC-257 melanoma was -0.573% (active); in the assay on M14 melanoma, -38.3% (active).

With `Cc1ccc(CS/C(=C\c2ccc([N+](=O)[O-])cc2)C(=O)c2ccc(F)cc2)cc1`, the growth in the assay with NCI-H23 lung was 57.2%; in the assay with NCI-H226 lung, 67%; in the assay on NCI-H322M lung, 103%; in the assay on HOP-62 NSCLC, 83.4%; with NCI-H460 lung, 82.3%; in the assay on HOP-92 NSCLC it was 96.2%. For the same compound, the growth in the assay with NCI-H522 lung was -5.69% (active); in the assay on A549/ATCC NSCLC, 85%; in the assay with 786-0 renal, 76.9%; in the assay on COLO 205 colon, 54.2%; in the assay on DU-145 prostate it was 91.2%; in the assay with K-562 leukemia, -0.821% (active). For the same compound, the growth in the assay with MALME-3M melanoma was 83.7%; in the assay with MDA-MB-231 breast, 60.5%; in the assay on RXF 393 renal it was 100%; in the assay with SF-268 CNS, 74.6%; in the assay on SF-295 CNS, 79.2%; with SF-539 CNS it was 98.1%. The growth in the assay on UACC-257 melanoma was 93.3%; with M14 melanoma it was 40.8%.

These data come from PubChem BioAssay (NCI).
